This passage reports Potency results from PubChem BioAssay (NCATS).

Molecules are shown by their SMILES. Results filed as inconclusive are left out. The source made the active and inactive calls. Calls follow the shape of the dose curve; as a rule, active = well fitted curve in the direction sought with a large enough effect; inconclusive = small, poorly fitted or top-dose-only effect, or another doubt; inactive = no such curve, though single readings can be large; an effect the other way counts as inactive or inconclusive.

Experiment [1] is described as follows: Quantitative High-Throughput drug screen in 47 multiple myeloma cell lines against the NCATS MIPE library collection: Delta47_JCRB cell viability assay (AID 1918925; also: nearly all actives have a fitted effect of over 45% in size). Summed up: (§1)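 We plated 500 myeloma cells per well, pinned in MIPE 4.0 compounds, and incubated for 48 hours at 37C. ATP was then quantified with CellTiter-Glo, with DMSO and media-only wells defining 100% and 0%.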

Experiment [2] is described as follows: Quantitative High-Throughput drug screen in 47 multiple myeloma cell lines against the NCATS MIPE library collection: EJM_DSMZ cell viability assay (AID 1918926; also: nearly all actives have a fitted effect of over 30% in size). In outline:
as §1

The nature of experiment [3]: Quantitative High-Throughput drug screen in 47 multiple myeloma cell lines against the NCATS MIPE library collection: AMO1_DSMZ cell viability assay (AID 1918927; also: nearly all actives have a fitted effect of over 30% in size). In outline:
as §1

Experiment [4] can be described thus: Quantitative High-Throughput drug screen in 47 multiple myeloma cell lines against the NCATS MIPE library collection: ARP1_JJKsccF8 cell viability assay (AID 1918928; also: nearly all actives have a fitted effect of over 40% in size). Summed up: (§2)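 Cell viability inhibition in this qHTS is measured via ATP content (CellTiter-Glo) after 48 h drug exposure at 37 °C. Wells hold 500 cells; DMSO-treated wells define 100% and medium-only wells 0%.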

Experiment [5] can be described thus: Quantitative High-Throughput drug screen in 47 multiple myeloma cell lines against the NCATS MIPE library collection: ARD_JJKsccE7 cell viability assay (AID 1918929). Summed up:
as §1

Experiment [6] is described as follows: Quantitative High-Throughput drug screen in 47 multiple myeloma cell lines against the NCATS MIPE library collection: Karpas620_DSMZ cell viability assay (AID 1918959). Also: nearly all actives have a fitted effect of over 30% in size. Summed up:
(§3)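 qHTS of the MIPE 4.0 collection: 500 myeloma cells/well, 48 h drug exposure at 37C in 5% CO2, then CellTiter-Glo for 5 min at room temperature before luminescence reading.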

Experiment [7] can be described thus: Quantitative High-Throughput drug screen in 47 multiple myeloma cell lines against the NCATS MIPE library collection: KMM1_JCRB cell viability assay (AID 1918960). Also: nearly all actives have a fitted effect of over 30% in size. In outline:
as §2

Experiment [8] in a line: Quantitative High-Throughput drug screen in 47 multiple myeloma cell lines against the NCATS MIPE library collection: Karpas417_ECACC cell viability assay (AID 1918961). To be noted: Karpas417 myeloma viability, CellTiter-Glo ATP luminescence, 48 h; viability (% of DMSO): at 45.8 µM (top of the series). Summed up: (§4)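 Luminescent ATP measurement with CellTiter-Glo gives viability, scaled between DMSO-only wells (100%) and media-only wells (0%). Cells, 500 per well, faced library compounds for 48 hours at 37C.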
In general terms: ATP-based viability assays read luminescence as a measure of living cells.

Experiment [9] is described as follows: Quantitative High-Throughput drug screen in 47 multiple myeloma cell lines against the NCATS MIPE library collection: KHM11_PLB cell viability assay (AID 1918962). Also: nearly all actives have a fitted effect of over 35% in size. In outline:
as §3

Experiment [10] can be described thus: Quantitative High-Throughput drug screen in 47 multiple myeloma cell lines against the NCATS MIPE library collection: JIM3_ECACC cell viability assay (AID 1918963; also: nearly all actives have a fitted effect of over 35% in size). In outline: as §3
Experiment [11] in a line: Quantitative High-Throughput drug screen in 47 multiple myeloma cell lines against the NCATS MIPE library collection: INA6_PLB cell viability assay (AID 1918965; also: nearly all actives have a fitted effect of over 55% in size). Summed up: as §4
The nature of experiment [12]: Quantitative High-Throughput drug screen in 47 multiple myeloma cell lines against the NCATS MIPE library collection: JJN3_DSMZ cell viability assay (AID 1918966; also: nearly all actives have a fitted effect of over 50% in size). In outline: as §1
Experiment [13] can be described thus: Quantitative High-Throughput drug screen in 47 multiple myeloma cell lines against the NCATS MIPE library collection: H1112_PLB cell viability assay (AID 1918967; also: nearly all actives have a fitted effect of over 30% in size). Summed up: as §1
Experiment [14] is described as follows: Quantitative High-Throughput drug screen in 47 multiple myeloma cell lines against the NCATS MIPE library collection: KMS27_JCRB cell viability assay (AID 1918970). Also: nearly all actives have a fitted effect of over 30% in size. In outline:
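Viability inhibition screen, 48 h compound exposure, luminescent ATP read-out.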

A short description of experiment [15]: Quantitative High-Throughput drug screen in 47 multiple myeloma cell lines against the NCATS MIPE library collection: KMS12BM_JCRB cell viability assay (AID 1918971). Also: nearly all actives have a fitted effect of over 35% in size. In outline: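 Steps: seed 500 cells per well; pin-transfer MIPE 4.0 library; incubate 48 h at 37C, 5% CO2, humidified; add CellTiter-Glo, 5 min room temperature; read luminescence.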
A short description of experiment [16]: Quantitative High-Throughput drug screen in 47 multiple myeloma cell lines against the NCATS MIPE library collection: KMS12PE_JCRB cell viability assay (AID 1918972). Also: nearly all actives have a fitted effect of over 30% in size. Summed up:
as §4

Experiment [17] in a line: Quantitative High-Throughput drug screen in 47 multiple myeloma cell lines against the NCATS MIPE library collection: KMS20_JCRB cell viability assay (AID 1918973). Also: nearly all actives have a fitted effect of over 45% in size. Summed up: as §1
The nature of experiment [18]: Quantitative High-Throughput drug screen in 47 multiple myeloma cell lines against the NCATS MIPE library collection: KMS21BM_JCRB cell viability assay (AID 1918974). To be noted: ATP luminescence, 48 h; viability: at 45.8 µM (top of the series) unless noted. In outline: as §1
A short description of experiment [19]: Quantitative High-Throughput drug screen in 47 multiple myeloma cell lines against the NCATS MIPE library collection: JIM1_ECACC cell viability assay (AID 1918964). In outline: as §1
The nature of experiment [20]: Quantitative High-Throughput drug screen in 47 multiple myeloma cell lines against the NCATS MIPE library collection: Karpas25_ECACC cell viability assay (AID 1918968; also: nearly all actives have a fitted effect of over 35% in size). In outline: as §1
Potency is read from the fitted curve at half-maximal effect.

Take `Cc1ccc(C(=O)Nc2ccc(CN3CCN(C)CC3)c(C(F)(F)F)c2)cc1C#Cc1cnc2cccnn12`: the Potency was 662 nM (active) in experiment [1]; 2640 nM (active) in [2]; 2960 nM (active) in [3]; 1660 nM (active) in [4]; 14800 nM (active) in [5]; 5260 nM (active) in experiment [6]. Moreover, the Potency in experiment [7] was 2090 nM (active); in experiment [8], 469 nM (active); in [9] it was 662 nM (active); in [10], 1870 nM (active); in experiment [11] it was 332 nM (active); in experiment [12], 2640 nM (active). Moreover, the Potency is 2090 nM (active) in experiment [13]; 2640 nM (active) in experiment [14]; 2960 nM (active) in [15]; 833 nM (active) in experiment [16]; 833 nM (active) in experiment [17]; 662 nM (active) in experiment [18].
For the molecule `O=C(NCCS(=O)(=O)c1ccc(C(F)(F)F)cn1)c1ccc(Cl)cc1`, the Potency result in experiment [1], in experiment [2], in experiment [3], in [4], in experiment [5] and in [6] was “inactive” each time. The Potency entry in [7], in [9], in [10], in experiment [11], in experiment [12] and in [13] was “inactive” in each case. The Potency result in [16] is “inactive”. In addition, the Potency in experiment [8] and in [15] was 23.5 nM (active) in each case.
For `CC1(C)OC2=C(C(=O)c3ccccc3C2=O)[C@H](NCc2ccccc2)[C@H]1O`, the Potency in experiment [1] is 2090 nM (active); in experiment [2] it was 2350 nM (active); in experiment [3], 662 nM (active); in experiment [4], 5260 nM (active); in [5], 4180 nM (active); in experiment [6] it was 1480 nM (active). For the same molecule, the Potency was 2350 nM (active) in experiment [7]; 1870 nM (active) in experiment [8]; 2090 nM (active) in experiment [10]; 2640 nM (active) in experiment [19]; 3720 nM (active) in experiment [12]; 2350 nM (active) in [13]. In addition, the Potency in experiment [14] is 1180 nM (active); in experiment [15], 8330 nM (active); in experiment [16] it was 1480 nM (active); in experiment [18], 1050 nM (active).
On to `CCc1c2c(nc3ccc(O)cc13)-c1cc3c(c(=O)n1C2)COC(=O)[C@]3(O)CC`, for which the Potency in [1] was 37.2 nM (active); in [2], 187 nM (active); in experiment [3] it was 11.8 nM (active); in [4], 187 nM (active); in experiment [5] it was 1660 nM (active); in experiment [6] it was 743 nM (active). The Potency in experiment [7] is 132 nM (active); in experiment [8], 332 nM (active); in experiment [9] it was 166 nM (active); in experiment [10] it was 526 nM (active); in experiment [19], 37.2 nM (active); in experiment [11], 1 nM (active). Also, the Potency in [12] is 332 nM (active); in [13], 46.9 nM (active); in experiment [20], 66.2 nM (active); in [14], 5.9 nM (active); in [15] it was 66.2 nM (active); in experiment [16], 187 nM (active). The Potency in [17] is 118 nM (active).
For `COc1cc2nccc(Oc3ccc(NC(=O)C4(C(=O)Nc5ccc(F)cc5)CC4)cc3)c2cc1OC`, the Potency is 18700 nM (active) in experiment [1]; 2960 nM (active) in experiment [2]; 1870 nM (active) in experiment [3]; 16600 nM (active) in experiment [4]; 2960 nM (active) in experiment [5]; 5260 nM (active) in [6]. The Potency in [7] is 2960 nM (active); in [10] it was 14800 nM (active); in [12], 1660 nM (active); in experiment [13] it was 11800 nM (active); in experiment [20], 5260 nM (active); in experiment [14], 4690 nM (active). Besides, the figures for the Potency in [15] and in experiment [16] were 11800 nM (active) and 7430 nM (active), respectively. Also, the Potency entry in experiment [8] was “inactive”.
For `O=C(C=Cc1c(C(=O)O)[nH]c2cc(Cl)cc(Cl)c12)Nc1ccccc1`, the Potency entry in [1], in experiment [2], in [3], in experiment [4], in experiment [5] and in [6] was “inactive” in each case. Moreover, the Potency result in experiment [7], in experiment [8], in [10], in experiment [19], in [11] and in experiment [12] was “inactive” each time. Moreover, the Potency result in experiment [13], in experiment [14], in experiment [15], in experiment [16] and in [17] was “inactive” throughout.
On to `CC(C)(O)c1cc2nc(-c3cnc(N)nc3)nc(N3CCOCC3)c2s1`, for which the Potency is 29.6 nM (active) in experiment [1]; 743 nM (active) in experiment [2]; 93.5 nM (active) in [3]; 18.7 nM (active) in [4]; 105 nM (active) in experiment [5]; 166 nM (active) in experiment [6]. Also, the Potency is 33.2 nM (active) in [7]; 14.8 nM (active) in experiment [8]; 10.5 nM (active) in experiment [19]; 743 nM (active) in [11]; 59 nM (active) in [12]; 418 nM (active) in [13]. Moreover, the Potency in experiment [20] is 29.6 nM (active); in experiment [15] it was 83.3 nM (active); in [16], 1480 nM (active); in [17], 148 nM (active); in experiment [18], 590 nM (active).
With `c1nc2nc(Nc3ccc(N4CCOCC4)cc3)nc(NC3CCCCC3)c2[nH]1`, the Potency in experiment [1] is 6620 nM (active); in experiment [2] it was 14800 nM (active); in experiment [3] it was 4690 nM (active); in experiment [4], 14800 nM (active); in experiment [5], 3320 nM (active); in experiment [6], 6620 nM (active). Further, the Potency in experiment [7] was 4690 nM (active); in experiment [8] it was 743 nM (active); in [9], 14800 nM (active); in [10], 3720 nM (active); in experiment [11], 2960 nM (active); in experiment [12], 18700 nM (active). Further, the Potency in experiment [13] was 5900 nM (active); in [20], 5260 nM (active); in experiment [14], 5900 nM (active); in experiment [15], 20900 nM (active); in [17] it was 4690 nM (active).
As for `CN1CCN(Cc2ccc(NC(=O)Nc3ccc(Oc4cc(NC(=O)C5CC5)ncn4)cc3)cc2C(F)(F)F)CC1`, the Potency in experiment [1] is 148 nM (active); in experiment [2] it was 332 nM (active); in [4] it was 372 nM (active); in experiment [10], 148 nM (active); in experiment [11], 132 nM (active); in [12], 264 nM (active). The Potency in [13] was 148 nM (active); in [20], 118 nM (active); in [15], 469 nM (active); in experiment [17] it was 132 nM (active). The Potency entry in experiment [3], in experiment [5], in [6], in [7], in experiment [8] and in experiment [16] was “inactive” in each case.
Turning to `O=C(C=Cc1cccc(S(=O)(=O)Nc2ccccc2)c1)NO`, the Potency in [1] is 1710 nM (active); in experiment [2] it was 6050 nM (active); in experiment [3] it was 855 nM (active); in [4], 960 nM (active); in experiment [5], 1080 nM (active); in experiment [6] it was 2410 nM (active). In addition, the Potency in experiment [7] is 1080 nM (active); in [8], 1080 nM (active); in [9] it was 3820 nM (active); in experiment [10], 5400 nM (active); in [19], 1710 nM (active); in experiment [12], 3400 nM (active). The Potency was 5400 nM (active) in experiment [13], 1910 nM (active) in experiment [15], 1910 nM (active) in [17] and 540 nM (active) in experiment [18].
